Data on 12 compounds can be found in PubChem BioAssay (EPA / NIEHS).

Records with an inconclusive call do not appear. Active and inactive are the calls of the source. How the source made its calls: active means hit-call score of the fitted dose curve at least 0.9, where 1 is the maximum; inconclusive means response in the unintended direction; inactive means score below 0.9.

Sequence of zebrafish Thyroid Hormone Receptor alpha (TRa), thraa (gene 30670) (Q98867 whole entry, looked up): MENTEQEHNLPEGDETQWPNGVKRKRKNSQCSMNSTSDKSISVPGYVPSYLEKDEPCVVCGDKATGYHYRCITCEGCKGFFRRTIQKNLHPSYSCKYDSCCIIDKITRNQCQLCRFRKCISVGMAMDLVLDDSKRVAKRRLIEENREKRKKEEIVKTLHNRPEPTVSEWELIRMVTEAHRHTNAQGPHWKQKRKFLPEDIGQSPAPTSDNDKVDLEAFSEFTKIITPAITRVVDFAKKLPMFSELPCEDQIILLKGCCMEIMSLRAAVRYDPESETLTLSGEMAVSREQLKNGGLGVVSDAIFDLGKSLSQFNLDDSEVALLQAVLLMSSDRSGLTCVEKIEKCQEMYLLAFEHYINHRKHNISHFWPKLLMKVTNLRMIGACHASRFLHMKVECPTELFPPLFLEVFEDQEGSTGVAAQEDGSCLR

For this test, the target named is zebrafish Thyroid Hormone Receptor alpha (TRa), thraa (gene 30670) (UniProt Q98867). The experiment in a line: ATG_zfTRa_XSP1: Attagene TRANS-FACTORIAL Multi-Species (XSP1) HepG2 Assay for zebrafish Thyroid Hormone Receptor alpha (TRa) (AID 2283807). As to the method:
ATG_XSP1_multi-species_TRANS is a cell-based, multiplexed assay created by modifying the existing Attagene TRANS-FACTORIAL system to include a panel of nuclear receptors from some or all the following species: human (Homo sapiens), mouse (Mus musculus), frog (Xenopus laevis), zebrafish (Danio rerio), chicken (Gallus gallus), and turtle (Chrysemys picta). The ECOTOX-FACTORIAL format uses HepG2, a human liver cell line, with measurements taken at 24 hours after chemical dosing in a 24-well plate. Xsp1 included 3 nM 6-alpha-fluorotestosterone to partially stimulate the androgen receptor.ATG_zfTRa_XSP1 is one of 29 assay components measured or calculated from the ATG_XSP1_multi-species_TRANS assay. It is designed to make measurements of mRNA induction, a form of inducible reporter, as detected with fluorescence intensity signals by Reverse transcription polymerase chain reaction (RT-PCR) and Capillary electrophoresis technology.The assay endpoint ATG_zfTRa_XSP1 was analyzed in the positive analysis fitting direction relative to DMSO as the negative control and baseline of activity. Using a type of inducible reporter, measures of mRNA for gain-of-signal activity can be used to understand the reporter gene at the transcription factor-level as they relate to the gene TR. Furthermore, this assay endpoint can be referred to as a primary readout, because this assay has produced multiple assay endpoints where this one serves a reporter gene function. To generalize the intended target to other relatable targets, this assay endpoint is annotated to the nuclear receptor intended target family, where the subfamily is non-steroidal.
Human liver HepG2 cells are transiently transfected with multiple reporter transcription units (MRTUs) in 6-well plates using FuGene 6 reagent (Roche; 3 ml FuGene/1 mg DNA). The MRTU constructs are regulated by a cis-regulating element (promoter). […] A major difference between the CIS and TRANS system is that in CIS activities of endogenous TFs are measured, whereas the TRANS assay evaluates changes in activities of exogenous, chimeric NR-Gal4 proteins. […] At the end of 24 hour incubation, total RNA was isolated using TriZol reagent (Invitrogen). The isolated RNA is then reverse-transcribed using oligo(dT) primer and Mo-MLV reverse transcriptase (Invitrogen) with DNAse I (Ambion) treatment for 30 min. The one-tenth of the produced cDNA was amplified by PCR using Taq DNA polymerase (Invitrogen) and two reporter sequence-specific primers. The PCR products were fluorescently labeled by primer extension with 6-arboxyfluorescein (6-FAM) 5'-labeled reporter sequence-specific primer (2 min at 95 C, 20 s at 68 C and 10 min at 72 C) and these products were digested with 5U of HpaI (New England Biolabs) for 2h at 37 C. The fragments were purified using Qiaquick PCR columns (Qiagen), analyzed on an ABI 3130xL genetic analyzer (Applied Biosystems) with peak positions identified by using a set of X-rhodamine (ROX)-labeled MapMarker1000 molecular weight standards (BioVentures). The raw capillary electrophoresis data was processed using Attagraph software (Attagene).
Take `C=CC1(C)OC(=O)N(c2cc(Cl)cc(Cl)c2)C1=O` (configuration not stated): the call was inactive.
For `COC(=O)N(OC)c1ccccc1COc1ccn(-c2ccc(Cl)cc2)n1`, the result was inactive.
With `CCCCOC(=O)c1ccccc1C(=O)OCCCC`, the compound was classed as inactive.
As to `CC(C)Oc1cc(-n2nc(C(C)(C)C)oc2=O)c(Cl)cc1Cl`, the result was inactive.
As for `CCCN(CCC)c1c([N+](=O)[O-])cc(S(N)(=O)=O)cc1[N+](=O)[O-]`, the compound was classed as inactive.
On to `CCCC1COC(Cn2cncn2)(c2ccc(Cl)cc2Cl)O1` (configuration not stated), for which the compound was classed as inactive.
For `CC(C)(C)c1ccc(CSc2cnn(C(C)(C)C)c(=O)c2Cl)cc1` the value was “inactive”; for `CO/C=C(/C(=O)OC)c1ccccc1Oc1cc(Oc2ccccc2C#N)ncn1`, “inactive”.
`COc1ccc(C(c2ccc(OC)cc2)C(Cl)(Cl)Cl)cc1`: the call was inactive.
For the compound `OC(c1ccc(Cl)cc1)(c1cncnc1)c1ccccc1Cl` (configuration not stated), the compound was classed as inactive.
For `CON(C)C(=O)Nc1ccc(Cl)c(Cl)c1` the value was “inactive”; for `CCCCC(CC)COC(=O)c1ccccc1C(=O)OCC(CC)CCCC` (configuration not stated), “inactive”.
